According to article PMC5540273 (PLoS ONE, 2017):

tested on: MAP4K5; details: concentration: 1 μM, replicates: in singlicate; n = 1
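Also: KINOMEscan kinase panel screen.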

Row | SMILES | %Inh [%]
1 | CNc1nccc(-c2c(-c3ccc(F)cc3)ncn2C2CCN(C)CC2)n1 [SB-222903] | 0
2 | CCn1c(-c2ccncc2)nc2cnccc21 [SB-735216] | 0
3 | Clc1cc(Nc2ncnc3cc[nH]c23)ccc1OCc1ccccn1 | 6
4 | CN1CCC(n2cnc(-c3ccc(F)cc3)c2-c2ccnc(NC3CCNCC3)n2)CC1 [SB-229482] | 0
5 | Fc1ccc(-c2ncn(CCCNCc3ccccc3)c2-c2ccncc2)cc1 | 12
6 | Cc1ccc(NC(=O)c2cccc(C#N)c2)cc1-c1ccc(C(=O)Nc2ccncc2)cc1 [GSK1398463] | 0
7 | O=C(c1ccc(-c2cc(-c3c[nH]nc3-c3ccccn3)ccn2)cc1)N1CCCC1 [GW792479] | 0
8 | Cl.c1ccc(Cn2ccc3cc(Nc4ncnc5ccccc45)ccc32)cc1 [GW275568] | 3
9 | CS(=O)(=O)CCNCc1ccc(-c2ccc3ncnc(Nc4ccc(OCc5ccccc5)c(Cl)c4)c3c2)o1.Cl [GW574783] | 5
10 | CCC(CC)(CC)n1cnc2c(N)ncnc21 [SKF-97620] | 0
11 | CC(C)(C)OC(=O)NC1CCCN(c2cc(-c3ccc4c(N)n[nH]c4c3)nc(N)n2)C1 (stereo not drawn) [GSK2286096] | 0
12 | O=C(Nc1ccccc1F)NC1CCN(c2ccnc(Nc3ccc(F)cc3)n2)C1 (stereo not drawn) [GSK1379722] | 0
13 | Cl.c1ccc(Cn2ncc3cc(Nc4ncnc5ccccc45)ccc32)cc1 [GW273749] | 0
14 | CC(=O)Nc1n[nH]c2ncc(-c3ccccc3)cc12 [SB-548492] | 4
15 | Cc1cc(N2CCC(NS(=O)(=O)c3ccc(F)cc3)CC2)nc(Nc2cccc(C#N)c2)n1.O=C(O)C(F)(F)F [GSK1653537] | 3
16 | N#Cc1ccc(Oc2ccc(Nc3ncnc4cc[nH]c34)cc2Cl)cc1 | 27
17 | CCc1nc(-c2cccc(N(C)S(=O)(=O)c3ccccc3)c2)c(-c2ccnc(Nc3ccc(N4CCN(C(C)=O)CC4)nc3)n2)s1 [GSK1645895] | 17
18 | CNc1nccc(-c2c(-c3ccc(F)cc3)ncn2CCCN2CCOCC2)n1 [SB-222516] | 8

Row | SMILES | %Inh [%]
19 | Cc1ccc(C)c(NC(=O)NCCNc2ccnc(Nc3ccc(F)cc3)n2)c1 [GSK1379878] | 0
20 | Cc1cccc(-c2nc(Nc3ccc4[nH]nnc4c3)c3ccccc3n2)n1 [GW867587] | 0
21 | COc1ccc(Nc2nccc(N3CCC(NC(=O)c4cccc(NC(C)=O)c4)C3)n2)cc1 (stereo not drawn) [GSK1379732] | 0
22 | CSc1ccc(NC2=C(c3ccccc3Cl)C(=O)NC2=O)cc1 [SB-342411] | 6
23 | C[C@@H]1CCN(C(=O)CO)C[C@@H]1N(C)c1ncnc2[nH]ccc12 | 0
24 | CSc1nn2c(=O)cc(N3CCOCC3)nc2n1Cc1cccc(Cl)c1Cl [GSK2347225] | 12
25 | COc1ccc(-c2oc3ncnc(N)c3c2-c2ccc(OC)cc2)cc1 [SB-589132] | 0
26 | COc1ccc(NC(=O)c2ccc(-c3cc(-c4nnc(C)o4)ccc3C)cc2)cc1 [GW595885] | 0
27 | COC(=O)c1c(-c2ccccc2)c2cc(Cl)ccc2c(=O)n1Cc1ccc(S(C)(=O)=O)cc1 | 0
28 | CS(=O)(=O)CCNCc1nc(-c2ccc3ncnc(Nc4ccc(OCc5cccc(F)c5)c(Cl)c4)c3c2)cs1.Cl [GW583340] | 0
29 | Cc1ccc(O)cc1Nc1cc(C(F)(F)F)nc2ccc(-c3ccncc3)cc12 [GW630823] | 0
30 | Nc1nc(-c2ccc3c(N)n[nH]c3c2)cc(N2CCC[C@@H](C(=O)Nc3ccccc3)C2)n1.O=C(O)C(F)(F)F.O=C(O)C(F)(F)F [GSK2288359] | 6
31 | CN1c2ccc(-c3ccc(C(=O)NCCO)cc3)cc2-c2[nH]ncc2S1(=O)=O | 25
32 | Oc1ccc2ncnc(Nc3ccc(OCc4ccccc4)cc3)c2c1 [GI262866] | 0
33 | Nc1nc(-c2ccccn2)c(-c2ccnc3ccccc23)s1 [GW548057] | 0
34 | FC(F)(F)c1ccc(-c2cc(-c3c[nH]nc3-c3ccccn3)ccn2)cc1 [GW599550] | 8
35 | Cn1cc(-c2ccc3c(c2)CCN3C(=O)Cc2cccc(C(F)(F)F)c2)c2c(N)ncnc21 [GSK2606414] | 10
36 | NC(=O)c1sc(-n2cnc3ccccc32)cc1OCc1ccccc1F [GSK1024306] | 21

tested on: MAPKAPK2; details: concentration: 1 μM, replicates: in singlicate; n = 1

Row | SMILES | %Inh [%]
37 | CNc1nccc(-c2c(-c3ccc(F)cc3)ncn2C2CCN(C)CC2)n1 [SB-222903] | 0
38 | CCn1c(-c2ccncc2)nc2cnccc21 [SB-735216] | 16
39 | Clc1cc(Nc2ncnc3cc[nH]c23)ccc1OCc1ccccn1 | 5
40 | CN1CCC(n2cnc(-c3ccc(F)cc3)c2-c2ccnc(NC3CCNCC3)n2)CC1 [SB-229482] | 8
41 | Fc1ccc(-c2ncn(CCCNCc3ccccc3)c2-c2ccncc2)cc1 | 10
42 | Cc1ccc(NC(=O)c2cccc(C#N)c2)cc1-c1ccc(C(=O)Nc2ccncc2)cc1 [GSK1398463] | 24
43 | O=C(c1ccc(-c2cc(-c3c[nH]nc3-c3ccccn3)ccn2)cc1)N1CCCC1 [GW792479] | 0
44 | Cl.c1ccc(Cn2ccc3cc(Nc4ncnc5ccccc45)ccc32)cc1 [GW275568] | 7
45 | CS(=O)(=O)CCNCc1ccc(-c2ccc3ncnc(Nc4ccc(OCc5ccccc5)c(Cl)c4)c3c2)o1.Cl [GW574783] | 16
46 | CCC(CC)(CC)n1cnc2c(N)ncnc21 [SKF-97620] | 0
47 | CC(C)(C)OC(=O)NC1CCCN(c2cc(-c3ccc4c(N)n[nH]c4c3)nc(N)n2)C1 (stereo not drawn) [GSK2286096] | 0
48 | O=C(Nc1ccccc1F)NC1CCN(c2ccnc(Nc3ccc(F)cc3)n2)C1 (stereo not drawn) [GSK1379722] | 18
49 | Cl.c1ccc(Cn2ncc3cc(Nc4ncnc5ccccc45)ccc32)cc1 [GW273749] | 13
50 | CC(=O)Nc1n[nH]c2ncc(-c3ccccc3)cc12 [SB-548492] | 5
51 | Cc1cc(N2CCC(NS(=O)(=O)c3ccc(F)cc3)CC2)nc(Nc2cccc(C#N)c2)n1.O=C(O)C(F)(F)F [GSK1653537] | 23
52 | N#Cc1ccc(Oc2ccc(Nc3ncnc4cc[nH]c34)cc2Cl)cc1 | 0
53 | CCc1nc(-c2cccc(N(C)S(=O)(=O)c3ccccc3)c2)c(-c2ccnc(Nc3ccc(N4CCN(C(C)=O)CC4)nc3)n2)s1 [GSK1645895] | 0
54 | CNc1nccc(-c2c(-c3ccc(F)cc3)ncn2CCCN2CCOCC2)n1 [SB-222516] | 0

Row | SMILES | %Inh [%]
55 | Cc1ccc(C)c(NC(=O)NCCNc2ccnc(Nc3ccc(F)cc3)n2)c1 [GSK1379878] | 0
56 | Cc1cccc(-c2nc(Nc3ccc4[nH]nnc4c3)c3ccccc3n2)n1 [GW867587] | 0
57 | COc1ccc(Nc2nccc(N3CCC(NC(=O)c4cccc(NC(C)=O)c4)C3)n2)cc1 (stereo not drawn) [GSK1379732] | 0
58 | CSc1ccc(NC2=C(c3ccccc3Cl)C(=O)NC2=O)cc1 [SB-342411] | 3
59 | C[C@@H]1CCN(C(=O)CO)C[C@@H]1N(C)c1ncnc2[nH]ccc12 | 0
60 | CSc1nn2c(=O)cc(N3CCOCC3)nc2n1Cc1cccc(Cl)c1Cl [GSK2347225] | 22
61 | COc1ccc(-c2oc3ncnc(N)c3c2-c2ccc(OC)cc2)cc1 [SB-589132] | 19
62 | COc1ccc(NC(=O)c2ccc(-c3cc(-c4nnc(C)o4)ccc3C)cc2)cc1 [GW595885] | 25
63 | COC(=O)c1c(-c2ccccc2)c2cc(Cl)ccc2c(=O)n1Cc1ccc(S(C)(=O)=O)cc1 | 24
64 | CS(=O)(=O)CCNCc1nc(-c2ccc3ncnc(Nc4ccc(OCc5cccc(F)c5)c(Cl)c4)c3c2)cs1.Cl [GW583340] | 4
65 | Cc1ccc(O)cc1Nc1cc(C(F)(F)F)nc2ccc(-c3ccncc3)cc12 [GW630823] | 0
66 | Nc1nc(-c2ccc3c(N)n[nH]c3c2)cc(N2CCC[C@@H](C(=O)Nc3ccccc3)C2)n1.O=C(O)C(F)(F)F.O=C(O)C(F)(F)F [GSK2288359] | 0
67 | CN1c2ccc(-c3ccc(C(=O)NCCO)cc3)cc2-c2[nH]ncc2S1(=O)=O | 0
68 | Oc1ccc2ncnc(Nc3ccc(OCc4ccccc4)cc3)c2c1 [GI262866] | 16
69 | Nc1nc(-c2ccccn2)c(-c2ccnc3ccccc23)s1 [GW548057] | 0
70 | FC(F)(F)c1ccc(-c2cc(-c3c[nH]nc3-c3ccccn3)ccn2)cc1 [GW599550] | 28
71 | Cn1cc(-c2ccc3c(c2)CCN3C(=O)Cc2cccc(C(F)(F)F)c2)c2c(N)ncnc21 [GSK2606414] | 100
72 | NC(=O)c1sc(-n2cnc3ccccc32)cc1OCc1ccccc1F [GSK1024306] | 0
